Experiment [1] concerns Plasmodium falciparum Sir2 (PF13_0152, Sir2A). Briefly: Plasmodium falciparum Sir2A binding compounds – biochemical, small-molecule microarray, 635 nm fluorescence, primary screen (AID 1098).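 Further: score merges spot fluorescence intensity with its signal-to-noise ratio.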 Conditions: fluorescence 635 nm, higher = more signal.
Experiment [2] is described as follows: probe aDKK1 binding to arrayed compounds – biochemical, biotinylated probe, 635/667 nm fluorescence, primary screen (AID 1099).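 Further: score merges 667nm spot fluorescence with signal to noise across triplicate slides.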 The following applies: small-molecule microarray, higher = more signal.
The nature of experiment [3]: probe aCHRDL2 binding to arrayed compounds – biochemical, biotinylated probe, 635/667 nm fluorescence, primary screen (AID 1100). Conditions: small-molecule microarray, higher = more signal.
The nature of experiment [4]: change in splice reporter luminescence, either direction, cell-based, HEK293, spliceosome inhibition project, primary screen (AID 1101).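 Further: HEK293 cells carrying a splicing-competent luciferase reporter gene; test concentration not given here.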 Conditions: HEK293 splicing luciferase reporter, 24 h, higher = more signal, called active from +8 up or from −8 down.
The target in experiment [5] is Fibroblast growth factor 10 (Homo sapiens) (UniProt O15520). In words: compounds binding fibroblast growth factor 10 – biochemical, small-molecule microarray, 635 nm fluorescence, primary screen (AID 1102). Conditions: FGF10 binding, fluorescence 635 nm, higher = more signal.
Sequence of Fibroblast growth factor 10 (Homo sapiens) (O15520 whole entry, looked up): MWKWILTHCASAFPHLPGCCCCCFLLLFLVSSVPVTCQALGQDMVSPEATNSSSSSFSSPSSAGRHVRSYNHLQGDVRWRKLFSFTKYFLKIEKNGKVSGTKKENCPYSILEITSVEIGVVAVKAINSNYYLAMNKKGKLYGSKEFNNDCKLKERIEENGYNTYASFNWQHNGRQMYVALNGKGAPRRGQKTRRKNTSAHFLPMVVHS
Experiment [6] deals with glycogen synthase kinase-3 (GSK3A per assay name; protocol says GSK3B). In words: compounds binding glycogen synthase kinase-3 – biochemical, small-molecule microarray, 635 nm fluorescence, GSK3A, primary screen (AID 1103). Further: the record names both GSK3A and GSK3B. The following applies: fluorescence 635 nm, higher = more signal.
Experiment [7] deals with Epidermal growth factor receptor (Homo sapiens) (UniProt P00533). In words: compounds binding epidermal growth factor receptor – biochemical, small-molecule microarray, 635 nm fluorescence, primary screen (AID 1104).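 Further: score merges 667 nm emission intensity with spot signal to noise over triplicate slides.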 The following applies: EGFR binding, higher = more signal.
Sequence of Epidermal growth factor receptor (Homo sapiens) (P00533 whole entry, looked up): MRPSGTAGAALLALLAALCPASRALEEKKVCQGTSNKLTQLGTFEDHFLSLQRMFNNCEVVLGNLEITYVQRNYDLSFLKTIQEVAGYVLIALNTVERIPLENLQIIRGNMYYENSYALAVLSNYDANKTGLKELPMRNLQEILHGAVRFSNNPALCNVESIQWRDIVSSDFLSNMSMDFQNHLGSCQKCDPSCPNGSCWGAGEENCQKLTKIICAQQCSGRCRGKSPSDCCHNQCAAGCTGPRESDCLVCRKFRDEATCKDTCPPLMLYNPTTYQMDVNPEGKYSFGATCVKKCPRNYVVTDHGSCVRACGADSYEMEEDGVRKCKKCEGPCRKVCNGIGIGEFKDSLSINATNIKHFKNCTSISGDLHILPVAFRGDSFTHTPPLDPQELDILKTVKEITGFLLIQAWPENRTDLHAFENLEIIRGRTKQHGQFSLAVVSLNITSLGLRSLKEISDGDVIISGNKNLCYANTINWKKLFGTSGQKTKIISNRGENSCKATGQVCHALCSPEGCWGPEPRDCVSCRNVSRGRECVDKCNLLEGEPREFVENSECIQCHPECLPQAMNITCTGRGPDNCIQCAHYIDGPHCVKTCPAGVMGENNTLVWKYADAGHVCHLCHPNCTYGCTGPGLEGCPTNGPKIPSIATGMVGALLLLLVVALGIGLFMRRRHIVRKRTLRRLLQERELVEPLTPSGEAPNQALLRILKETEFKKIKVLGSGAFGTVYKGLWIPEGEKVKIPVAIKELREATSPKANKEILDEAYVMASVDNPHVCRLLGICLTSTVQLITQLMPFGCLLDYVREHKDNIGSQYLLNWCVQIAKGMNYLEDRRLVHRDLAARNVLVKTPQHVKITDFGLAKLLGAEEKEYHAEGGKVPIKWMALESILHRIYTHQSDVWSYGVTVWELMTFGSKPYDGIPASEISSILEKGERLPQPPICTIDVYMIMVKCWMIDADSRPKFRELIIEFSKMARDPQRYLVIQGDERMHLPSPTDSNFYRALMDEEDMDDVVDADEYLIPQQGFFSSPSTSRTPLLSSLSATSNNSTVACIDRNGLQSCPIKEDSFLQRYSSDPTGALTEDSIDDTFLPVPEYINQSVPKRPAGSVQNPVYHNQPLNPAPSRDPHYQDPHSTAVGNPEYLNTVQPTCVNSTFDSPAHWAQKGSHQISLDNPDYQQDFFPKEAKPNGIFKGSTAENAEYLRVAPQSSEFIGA
The target in experiment [8] is Follistatin-related protein 3 (Homo sapiens) (UniProt O95633). In words: compounds binding follistatin-related protein 3 – biochemical, small-molecule microarray, 635 nm fluorescence, primary screen (AID 1105).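 Further: score merges emission near 667 nm and signal to noise per printed spot across three slides.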 Conditions: FSTL3 binding, higher = more signal.
Sequence of Follistatin-related protein 3 (Homo sapiens) (O95633 whole entry, looked up): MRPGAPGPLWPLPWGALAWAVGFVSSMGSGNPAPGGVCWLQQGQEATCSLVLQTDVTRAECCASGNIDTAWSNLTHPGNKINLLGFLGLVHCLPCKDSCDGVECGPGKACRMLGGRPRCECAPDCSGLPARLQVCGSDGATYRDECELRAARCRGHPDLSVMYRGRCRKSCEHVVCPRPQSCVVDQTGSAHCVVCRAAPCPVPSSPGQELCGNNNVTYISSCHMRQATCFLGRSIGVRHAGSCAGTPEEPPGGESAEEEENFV
The target in experiment [9] is Dickkopf-related protein 1 (Homo sapiens) (UniProt O94907). Briefly: small molecules binding DKK1 protein – biochemical, small-molecule microarray, 635 nm fluorescence scan, primary screen (AID 1106).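 Further: score merges emission near 667 nm with signal to noise over three replicate slides.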 The following applies: higher = more signal.
Sequence of Dickkopf-related protein 1 (Homo sapiens) (O94907 whole entry, looked up): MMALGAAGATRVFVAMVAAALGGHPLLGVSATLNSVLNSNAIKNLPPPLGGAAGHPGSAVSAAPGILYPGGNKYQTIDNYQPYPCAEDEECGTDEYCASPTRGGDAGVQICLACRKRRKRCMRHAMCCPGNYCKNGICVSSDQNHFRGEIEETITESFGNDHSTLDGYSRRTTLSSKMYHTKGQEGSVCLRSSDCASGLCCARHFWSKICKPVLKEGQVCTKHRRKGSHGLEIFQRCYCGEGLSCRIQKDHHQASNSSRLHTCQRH
For experiment [10], the system named is Inhibin beta A chain (activin A). In words: small molecules binding activin A – biochemical, small-molecule microarray, 635 nm fluorescence scan, primary screen (AID 1107).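 Further: mouse activin A protein probed at 4.33 µg/mL on printed slides; score merges bound-protein fluorescence near 667 nm with spot signal-to-noise.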 The following applies: INHBA, higher = more signal.
Experiment [11] deals with Human papillomavirus type 1a protein E7 (residues 44-93). In words: small molecules binding HPV E7 44-93 – biochemical, small-molecule microarray, residues 44-93, 635 nm fluorescence, primary screen (AID 1108).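 Further: E7 fragment applied at 1 µg/mL in TBST for 1 h at 4 C; score combines spot fluorescence with its signal to noise ratio.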 Conditions: fluorescence 635 nm, higher = more signal.
A short description of experiment [12]: hepatitis C replication reporter changes, two-sided – Huh7 cells, luciferase reporter, HCV replication inhibitor project, primary screen (AID 1109).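 Further: huh7 hepatoma cells harbouring a luciferase neomycin HCV replicon reporter; luciferase luminescence as measure of HCV replicon replication; test concentration not given here.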 Conditions: Huh7 HCV replicon luciferase reporter, 48 h; higher = more signal. (A reporter such as luciferase makes a cellular process visible.)
Experiment [13] concerns the target Left-right determination factor 2 (Homo sapiens) (UniProt O00292). In words: small molecules binding LEFTY2 protein – biochemical, small-molecule microarray, 635 nm fluorescence scan, primary screen (AID 1110). Conditions: higher = more signal.
The target of experiment [14] is Calmodulin-1 (Homo sapiens) (UniProt P0DP23). In words: small molecules binding calmodulin-1 with EGTA – biochemical, small-molecule microarray, Cy5-labelled CALM1, profiling panel (AID 1111).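 Further: labelled calmodulin applied in Tris saline Tween buffer holding calcium plus EGTA and DTT.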 Conditions: Cy5-CALM1 binding fluorescence, higher = more signal.
The target is the same in experiment [15]. In words: small molecules binding Ca-loaded calmodulin-1 – biochemical, small-molecule microarray, Cy5-labelled CALM1, plus calcium, artefact control for SMM control-protein annotation, profiling panel (AID 1112).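 Further: score merges spot fluorescence with signal to noise from triplicate slides.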 The following applies: Cy5-CALM1 binding fluorescence, higher = more signal.
Experiment [16] is described as follows: probe aWnt5a binding to arrayed compounds – biochemical, biotinylated probe, 635/667 nm fluorescence, primary screen (AID 1113).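 Further: score merges 667 nm fluorescence intensity with signal-to-noise per printed feature.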 The following applies: small-molecule microarray, higher = more signal.
A short description of experiment [17]: probe aShh binding to arrayed compounds – biochemical, biotinylated probe, 635/667 nm fluorescence, primary screen (AID 1114).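 Further: probe is biotin-labelled aShh protein from a stem cell growth factor screen; measures binding of labelled protein to compounds printed on the slide; score merges feature fluorescence at 667 nm with signal-to-noise.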 The following applies: small-molecule microarray, higher = more signal.
The nature of experiment [18]: probe aNog binding to arrayed compounds – biochemical, biotinylated probe, 635/667 nm fluorescence, primary screen (AID 1115).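 Further: probe is biotinylated aNog protein used at 0.15 µg/mL for 1 h at 4 C; z-score combines 667 nm fluorescence of each spot with its signal to noise.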 Conditions: small-molecule microarray, higher = more signal.
Experiment [19] deals with Torsin-1A-interacting protein 1 (Homo sapiens) (UniProt Q5JTV8). Briefly: compound microarray binding of lysate hLAP1 – cell lysate, small-molecule microarray, COS7 lysate, 635/667 nm fluorescence, primary screen (AID 1116). The following applies: 635 nm fluorescence, higher = more signal.
Sequence of Torsin-1A-interacting protein 1 (Homo sapiens) (Q5JTV8 whole entry, looked up): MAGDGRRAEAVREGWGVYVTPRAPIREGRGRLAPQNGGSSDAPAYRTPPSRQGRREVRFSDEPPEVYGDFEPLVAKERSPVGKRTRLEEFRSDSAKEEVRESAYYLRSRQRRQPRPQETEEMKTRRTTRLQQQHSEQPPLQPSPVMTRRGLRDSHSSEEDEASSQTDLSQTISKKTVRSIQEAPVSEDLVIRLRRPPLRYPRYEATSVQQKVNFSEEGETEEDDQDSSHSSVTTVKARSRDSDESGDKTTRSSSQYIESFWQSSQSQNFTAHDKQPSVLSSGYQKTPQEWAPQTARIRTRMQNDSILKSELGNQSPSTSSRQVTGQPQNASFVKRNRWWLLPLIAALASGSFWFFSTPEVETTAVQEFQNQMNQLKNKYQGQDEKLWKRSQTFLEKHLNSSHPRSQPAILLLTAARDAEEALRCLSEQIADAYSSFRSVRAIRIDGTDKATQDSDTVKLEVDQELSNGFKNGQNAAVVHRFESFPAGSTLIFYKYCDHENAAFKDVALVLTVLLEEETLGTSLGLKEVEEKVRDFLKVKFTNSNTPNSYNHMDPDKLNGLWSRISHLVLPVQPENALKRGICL
Experiment [20] has as its target Alpha-bungarotoxin (Bungarus multicinctus) (UniProt P60615). In words: compounds binding labelled alpha-BTX control protein – biochemical, small-molecule microarray, Alexa647 label, 635/667 nm fluorescence, artefact control for SMM control protein annotation, profiling panel (AID 1117). The following applies: alpha-BTX-A647 binding fluorescence, higher = more signal.

Each structure is given as a SMILES string. Active and inactive are the calls of the source.

Sequence of Alpha-bungarotoxin (Bungarus multicinctus) (P60615 whole entry, looked up): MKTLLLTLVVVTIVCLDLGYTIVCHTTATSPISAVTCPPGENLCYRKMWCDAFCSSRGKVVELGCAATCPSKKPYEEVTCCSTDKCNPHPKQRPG
Sequence of Left-right determination factor 2 (Homo sapiens) (O00292 whole entry, looked up): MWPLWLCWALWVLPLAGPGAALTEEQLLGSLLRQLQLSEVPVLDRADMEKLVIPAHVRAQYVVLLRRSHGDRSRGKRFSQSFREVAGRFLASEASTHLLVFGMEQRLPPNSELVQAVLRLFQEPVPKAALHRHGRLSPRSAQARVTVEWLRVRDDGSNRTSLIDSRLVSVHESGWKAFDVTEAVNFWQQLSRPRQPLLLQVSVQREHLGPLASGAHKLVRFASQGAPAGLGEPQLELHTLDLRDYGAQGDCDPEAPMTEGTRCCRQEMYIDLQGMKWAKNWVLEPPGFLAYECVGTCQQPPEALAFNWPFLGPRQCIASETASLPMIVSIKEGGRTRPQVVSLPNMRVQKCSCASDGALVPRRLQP

In the case of `CCOC(=O)C1=C[C@@H](C(C)C)N(S(=O)(=O)c2ccc(C)cc2)[C@H]1c1ccc(C(C)C)cc1`, the composite z-score was 1.65 in [1]; -0.132 in experiment [2]; -0.229 in experiment [3]; 1.04 in experiment [5]; 1.3 in experiment [6]; 0.848 in experiment [7]. For the same molecule, the composite z-score turned out to be 1.35 in experiment [8]; 0.57 in experiment [9]; 0.375 in experiment [10]; 1.35 in [11]; 0.524 in experiment [13]; 1.33 in [14]. The composite z-score in experiment [15] is -0.144; in experiment [16], -0.0735; in experiment [17] it was -0.138; in experiment [18] it was -0.58; in experiment [19], 0.324; in experiment [20] it was 1.1. Moreover, the z-score in experiment [4] was 0.449 (inactive); in experiment [12] it was -2.16.
In the case of `C=CCC(OC(C)=O)[C@@H]1[C@@H](N(Cc2cccc3ccccc23)C(=O)c2cccc3ccccc23)c2cc(OCCCO)ccc2N1C(=O)c1ccc2ccccc2n1` (stereo not given in full), the composite z-score is -0.0758 in experiment [1]; -0.095 in experiment [2]; 0.181 in experiment [3]; 0.635 in experiment [5]; 0.0702 in experiment [6]; -0.0538 in experiment [7]. In addition, the composite z-score was 0.256 in experiment [8]; -0.501 in [9]; 1.45 in experiment [10]; -0.316 in experiment [11]; 0.146 in [13]; -0.301 in [14]. Besides, the composite z-score in [15] was 0.117; in experiment [16] it was -0.208; in experiment [17] it was -0.138; in experiment [18], 0.151; in experiment [19], -0.117; in experiment [20] it was -0.198. For the same molecule, the values for the z-score in [4] and in [12] were -0.202 (inactive) and 1.21, respectively.
Consider `COC(=O)c1c(CC[C@@H](CO)NC(=O)N[C@@H](Cc2ccccc2)Cn2cc(C3(O)CCCCC3)nn2)oc(C(C)=O)c1C(=O)OC`, for which the composite z-score is 0.893 in experiment [1]; -0.27 in experiment [2]; -0.328 in experiment [3]; 1.31 in experiment [5]; 0.819 in experiment [6]; 0.346 in experiment [7]. In addition, the composite z-score in experiment [8] was found to be 0.873; in experiment [9], 0.514; in experiment [10], 0.382; in experiment [11] it was 1.28; in experiment [13], 0.693; in [14], 0.267. Also, the composite z-score in experiment [15] is -0.36; in [16], -0.096; in experiment [17], -0.142; in experiment [18], -0.449; in experiment [19], 0.639; in experiment [20] it was 0.519. The results for the z-score in experiment [4] and in [12] were -2.62 (inactive) and -1.47, respectively.
For the molecule `C=CCN1C(=O)[C@]2(O[C@H](CCO)[C@@H]([Si](C)(C)c3ccc(OC)cc3)[C@@H]2C)c2cc(NC(=O)[C@H](C)O)ccc21`, the composite z-score in experiment [1] is 1.45; in [2], -0.191; in [3] it was -0.159; in [5], 1.27; in [6] it was 0.984; in experiment [7], -0.191. For the same molecule, the composite z-score in [8] amounted to 0.267; in experiment [9], 0.0607; in [10], 0.197; in experiment [11], 0.942; in experiment [13], 0.0707; in experiment [14], 0.737. Moreover, the composite z-score in experiment [15] was -0.217; in [16], -0.0799; in experiment [17] it was 0.13; in experiment [18], -0.204; in experiment [19], 0.925; in experiment [20], 0.69. The z-score in experiment [4] is -1.26 (inactive); in [12] it was -4.97.
Regarding `CCOC(=O)C1=CCC(c2ccc([N+](=O)[O-])cc2)N(S(=O)(=O)c2ccc(C)cc2)C1` (stereo not given), the composite z-score is 0.376 in experiment [1]; 0.616 in experiment [2]; 0.983 in experiment [3]; -0.0502 in experiment [5]; 0.0526 in experiment [6]; -0.356 in [7]. For the same molecule, the composite z-score is 0.171 in experiment [8]; -0.421 in experiment [9]; 1.32 in experiment [10]; 1.08 in experiment [11]; -0.087 in [13]; 0.279 in [14]. Moreover, the composite z-score in experiment [15] was 0.548; in [16] it was -0.0644; in [17] it was 0.138; in experiment [18], 0.61; in experiment [19], 0.304; in experiment [20] it was 0.159. Moreover, the z-score was -0.22 (inactive) in experiment [4] and -2.35 in experiment [12].

Source of the values: PubChem BioAssay.
